PubChem BioAssay (EPA / NIEHS)
Results filed as inconclusive are left out. Activity calls are given as the source filed them. Rule for the calls, unless noted: active = hit-call score of the fitted dose curve at least 0.9, where 1 is the maximum; inconclusive = response in the unintended direction; inactive = score below 0.9.

Experiments:
[1] = CCTE_Harrill_HTTr_Viability_DMEM_6hr: (Pilot) CCTE's 6-hour Cell Viability Assessment for the High-Throughput Transcriptomics (HTTr) Platform, in MCF-7 cells cultured in DMEM + 10% fetal bovine serum, Harrill Lab (AID 2283973; active = hit-call score of the fitted dose curve at least 0.9, where 1 is the maximum; inactive = score below 0.9)
Procedure, shortened: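 MCF-7 cells in DMEM + 10% FBS, eight-point dilution series, 6 h exposure. Membrane integrity by propidium iodide exclusion with high-content imaging; bidirectional fit versus DMSO.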

[2] = CCTE_Harrill_HTTr_Viability_DMEM_12hr: (Pilot) CCTE's 12-hour Cell Viability Assessment for the High-Throughput Transcriptomics (HTTr) Platform, in MCF-7 cells cultured in DMEM + 10% fetal bovine serum, Harrill Lab (AID 2283974; active = hit-call score of the fitted dose curve at least 0.9, where 1 is the maximum; inactive = score below 0.9)
Procedure, shortened: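 MCF-7 cells in DMEM + 10% FBS exposed 12 h to an eight-point dilution series; membrane integrity scored by propidium iodide exclusion with high-content imaging, bidirectional fitting versus DMSO.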

[3] = CCTE_Harrill_HTTr_Viability_DMEM_24hr: (Pilot) CCTE's 24-hour Cell Viability Assessment for the High-Throughput Transcriptomics (HTTr) Platform, in MCF-7 cells cultured in DMEM + 10% fetal bovine serum, Harrill Lab (AID 2283975; active = hit-call score of the fitted dose curve at least 0.9, where 1 is the maximum; inactive = score below 0.9)
Procedure, shortened: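 MCF-7 cells in DMEM with 10% FBS exposed for 24 hours to an eight-point dilution series. Membrane integrity by propidium iodide exclusion with high content imaging; bidirectional fit against DMSO.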

[4] = CCTE_Harrill_HTTr_Viability_PRF_DMEM_6hr: (Pilot) CCTE's 6-hour Cell Viability Assessment for the High-Throughput Transcriptomics (HTTr) Platform, in MCF-7 cells cultured phenol red-free DMEM + 10% charcoal-stripped fetal bovine serum, Harrill Lab (AID 2283976; active = hit-call score of the fitted dose curve at least 0.9, where 1 is the maximum; inactive = score below 0.9)
Procedure, shortened: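 MCF-7 cells in phenol red-free DMEM with 10% charcoal-stripped FBS exposed 6 hours to an eight-point dilution series. Propidium iodide exclusion imaged; curves fitted bidirectionally against DMSO.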

[5] = CCTE_Harrill_HTTr_Viability_PRF_DMEM_12hr: (Pilot) CCTE's 12-hour Cell Viability Assessment for the High-Throughput Transcriptomics (HTTr) Platform, in MCF-7 cells cultured in phenol red-free DMEM + 10% charcoal-stripped fetal bovine serum, Harrill Lab (AID 2283977; active = hit-call score of the fitted dose curve at least 0.9, where 1 is the maximum; inactive = score below 0.9)
Procedure, shortened: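 MCF-7 cells in phenol red-free DMEM with 10% charcoal-stripped FBS exposed 12 hours to an eight-point dilution series. Viability assessed by high-content imaging of propidium iodide exclusion; bidirectional fit versus DMSO.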

[6] = CCTE_Harrill_HTTr_Viability_PRF_DMEM_24hr: (Pilot) CCTE's 24-hour Cell Viability Assessment for the High-Throughput Transcriptomics (HTTr) Platform, in MCF-7 cells cultured in phenol red-free DMEM + 10% charcoal-stripped fetal bovine serum, Harrill Lab (AID 2283980; active = hit-call score of the fitted dose curve at least 0.9, where 1 is the maximum; inactive = score below 0.9)
Procedure, shortened: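 MCF-7 cells in phenol red-free DMEM with 10% charcoal-stripped FBS, eight-point dilution series, 24 h exposure. Membrane integrity by propidium iodide exclusion with high content imaging; bidirectional fit vs DMSO.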

[7] = CCTE_Harrill_HTTr_Apoptosis_DMEM_6hr: (Pilot) CCTE's 6-hour Apoptosis Assessment for the High-Throughput Transcriptomics (HTTr) Platform, in MCF-7 cells cultured in DMEM + 10% fetal bovine serum, Harrill Lab (AID 2283981; active = hit-call score of the fitted dose curve at least 0.9, where 1 is the maximum; inactive = score below 0.9)
Procedure, shortened: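 Caspase-3/7 activation read by high content imaging with CellEvent Caspase 3/7 Green in MCF-7 cells (DMEM + 10% FBS), 6 h after dosing; eight-point dilution series. Bidirectional fitting relative to DMSO baseline.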

[8] = target: PGR (gene 5241) (UniProt P06401); assay: TOX21_PR_BLA_Followup_Antagonist_ratio: Tox21 HEK293 Progesterone Receptor (PR) Antagonism Beta-lactamase Follow-Up Assay, Ratio (AID 2283934)
Sequence of PGR (gene 5241) (P06401 whole entry, looked up): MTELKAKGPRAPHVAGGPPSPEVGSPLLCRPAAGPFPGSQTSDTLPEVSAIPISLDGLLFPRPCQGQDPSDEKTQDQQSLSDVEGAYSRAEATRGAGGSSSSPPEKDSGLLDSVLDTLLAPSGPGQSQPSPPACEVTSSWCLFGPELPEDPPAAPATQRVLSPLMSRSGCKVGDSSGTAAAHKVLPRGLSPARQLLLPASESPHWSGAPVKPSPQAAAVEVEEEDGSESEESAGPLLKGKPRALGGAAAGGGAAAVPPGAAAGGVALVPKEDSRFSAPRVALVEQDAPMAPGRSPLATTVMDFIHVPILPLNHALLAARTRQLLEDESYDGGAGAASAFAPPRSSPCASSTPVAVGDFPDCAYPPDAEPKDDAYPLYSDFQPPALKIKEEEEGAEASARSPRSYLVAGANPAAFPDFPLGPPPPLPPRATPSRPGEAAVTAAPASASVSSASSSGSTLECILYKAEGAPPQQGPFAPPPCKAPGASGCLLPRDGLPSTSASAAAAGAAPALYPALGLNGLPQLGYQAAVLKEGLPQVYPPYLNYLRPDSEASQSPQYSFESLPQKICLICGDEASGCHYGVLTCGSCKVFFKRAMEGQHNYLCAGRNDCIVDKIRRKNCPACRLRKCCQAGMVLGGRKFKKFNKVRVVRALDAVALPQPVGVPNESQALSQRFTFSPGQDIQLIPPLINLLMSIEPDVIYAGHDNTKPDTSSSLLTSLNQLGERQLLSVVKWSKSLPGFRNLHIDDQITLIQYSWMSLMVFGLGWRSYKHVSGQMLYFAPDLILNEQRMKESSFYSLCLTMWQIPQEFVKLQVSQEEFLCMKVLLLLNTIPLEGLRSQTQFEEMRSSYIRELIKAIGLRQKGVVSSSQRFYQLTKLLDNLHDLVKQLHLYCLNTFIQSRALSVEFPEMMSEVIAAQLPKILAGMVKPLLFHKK
Procedure, shortened: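 HEK293T PR-UAS-bla, 2% CS-FBS; 6 hr plating, then cpd + R5020 (1 nM final), 16 hr 37C/5% CO2. B/G FRET substrate 2 h RT. Ratio ch2/ch1 vs DMSO; CellTiter-Glo viability multiplexed, autofluorescence checked.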

[9] = TOX21_PR_BLA_Followup_Agonist_viability: Viability Assessment in the Tox21 HEK293 Progesterone Receptor (PR) Agonism Beta-lactamase Follow-Up Assay (AID 2283935);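 note: signal loss means lower viability so actives are cytotoxic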
Procedure, shortened: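 HEK293T PR-UAS-bla, 3,000 cells/well, 2% CS-FBS; 6 hr pre-incubation; cpd in DMSO, 16 hr 37C; LiveBLAzer 2 hr RT, then CellTiter-Glo 30 min RT, luminescence. Decrease = lost viability.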

[10] = TOX21_PR_BLA_Followup_Antagonist_viability: Viability Assessment in the Tox21 HEK293 Progesterone Receptor (PR) Antagonism Beta-lactamase Follow-Up Assay (AID 2283936);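 note: hits lower the luminescence signal meaning cytotoxicity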
Procedure, shortened: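 PR-UAS-bla HEK293T cells (3,000/well, 2% charcoal-stripped FBS) given compound plus R5020 agonist, 16 h at 37C. CellTiter-Glo added after bla read, 30 min at room temperature; luminescence loss indicates cytotoxicity.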

[11] = target: PGR (gene 5241) (UniProt P06401); assay: TOX21_PR_LUC_Followup_Antagonist: Tox21 HEK293 Progesterone Receptor (PR) Antagonism Luciferase Follow-Up Assay (AID 2283938);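 note: curve fitted upward as signal gain over DMSO baseline despite antagonist label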
Procedure, shortened: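 HEK293-PR-A-luc cells, 3,000/well, preincubated 5 h at 37C before compound addition in DMSO; 16 h compound exposure at 37C. ONE-Glo luciferase luminescence read after 30 min at room temperature, fitted relative to DMSO baseline.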

[12] = TOX21_PR_LUC_Followup_Antagonist_viability: Viability Assessment in the Tox21 HEK293 Progesterone Receptor (PR) Antagonism Luciferase Follow-Up Assay (AID 2283940)
Procedure, shortened: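 Multiplexed viability counter-screen: after 5 days in charcoal-stripped-FBS medium, HEK293-PR-A-luc cells are plated, pinned with DMSO-dissolved compounds for 16 h at 37C, and ATP content is quantified luminescently via CellTiter-Glo.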

[13] = TOX21_PR_LUC_Followup_Agonist_viability: Viability Assessment in the Tox21 HEK293 Progesterone Receptor (PR) Agonism Luciferase Follow-Up Assay (AID 2283941);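 note: loss of signal means cytotoxicity so actives lower viability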
Procedure, shortened: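 Cells were kept 5 days in charcoal-stripped serum medium before plating HEK293-PR-A-luc at 3,000 cells/well. After 5 h they received DMSO-dissolved compound and incubated 16 h at 37C. Viability was taken from CellTiter-Glo ATP luminescence.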

[14] = target: Thyroid hormone receptor alpha (Rattus norvegicus) + Thyroid hormone receptor beta (Rattus norvegicus) (UniProt P18113+P63059); assay: TOX21_TR_LUC_GH3_Antagonist_Followup: Tox21 GH3 Thyroid Hormone Receptor Antagonism Luciferase Follow-Up Assay (AID 2283942)
Procedure, shortened: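 Antagonist mode: GH3 cells seeded 1,500/well, compounds at 15 concentrations (92 uM to 5nM final) plus T3 at 1.0 nM final, 24 h at 37C. Luciferase read with ONE-Glo after 30 min at room temperature.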

[15] = target: THRA (gene 7067) (UniProt P10827); assay: TOX21_TRA_COA_Antagonist_Followup_ratio: Tox21 Thyroid Hormone Receptor alpha Antagonism through Coactivator Recruitment Follow-Up Assay, Ratio (AID 2283953)
Sequence of THRA (gene 7067) (P10827 whole entry, looked up, the tested form may be a part): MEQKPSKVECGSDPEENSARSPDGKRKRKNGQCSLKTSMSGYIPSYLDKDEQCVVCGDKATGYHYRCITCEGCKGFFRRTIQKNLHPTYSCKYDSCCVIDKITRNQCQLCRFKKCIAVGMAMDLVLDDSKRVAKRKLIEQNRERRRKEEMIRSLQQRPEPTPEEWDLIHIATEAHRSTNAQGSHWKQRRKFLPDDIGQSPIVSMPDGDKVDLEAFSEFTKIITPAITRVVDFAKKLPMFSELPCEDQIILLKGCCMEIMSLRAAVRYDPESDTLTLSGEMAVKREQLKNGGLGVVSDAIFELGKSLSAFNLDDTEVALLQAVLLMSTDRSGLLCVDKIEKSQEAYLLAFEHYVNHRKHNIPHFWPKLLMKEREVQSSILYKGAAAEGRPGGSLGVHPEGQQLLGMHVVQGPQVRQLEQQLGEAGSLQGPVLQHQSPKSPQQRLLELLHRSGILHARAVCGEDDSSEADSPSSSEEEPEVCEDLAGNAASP
Procedure, shortened: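 520:495 nm emission ratio (excitation 340 nm) reports fluorescein-SRC-2 peptide recruitment to GST-TRα LBD by TR-FRET with Tb anti-GST antibody. Values were normalized to DMSO (0%) and T3 control wells (100%); loss of signal indicated antagonism.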

[16] = target: THRB (gene 7068) (UniProt P10828); assay: TOX21_TRB_BLA_Antagonist_Followup_ratio: Tox21 Thyroid Hormone Receptor beta Antagonism Beta-lactamase (BLA) Follow-Up Assay, Ratio (AID 2283958)
Sequence of THRB (gene 7068) (P10828 whole entry, looked up, the tested form may be a part): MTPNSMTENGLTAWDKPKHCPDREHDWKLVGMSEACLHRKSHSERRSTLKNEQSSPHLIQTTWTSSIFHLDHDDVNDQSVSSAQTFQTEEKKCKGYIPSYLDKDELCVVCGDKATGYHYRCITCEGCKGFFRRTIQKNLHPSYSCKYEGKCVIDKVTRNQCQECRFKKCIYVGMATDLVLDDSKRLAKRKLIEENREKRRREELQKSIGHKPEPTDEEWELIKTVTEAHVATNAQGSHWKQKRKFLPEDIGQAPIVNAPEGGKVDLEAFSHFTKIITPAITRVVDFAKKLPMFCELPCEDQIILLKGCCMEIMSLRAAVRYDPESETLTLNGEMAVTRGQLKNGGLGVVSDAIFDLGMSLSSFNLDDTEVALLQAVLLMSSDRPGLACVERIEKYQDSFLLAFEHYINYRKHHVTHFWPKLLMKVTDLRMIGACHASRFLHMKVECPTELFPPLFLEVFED
Procedure, shortened: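 HEK293T TRb-bla (GAL4 DBD + hTRβ LBD), 2% cs-FBS phenol red-free DMEM, 5 h attach; cpds 11-pt triplicate, 18 h 37C; CCF4-AM 2 h RT; 460/530 ratio vs DMSO; CellTiter-Glo viability same wells.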

[17] = TOX21_TRB_BLA_Antagonist_Followup_viability: Viability Assessment in the Tox21 Thyroid Hormone Receptor beta Antagonism Beta-lactamase (BLA) Follow-Up Assay (AID 2283961)
Procedure, shortened: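 HEK293T cells with GAL4-human TRβ LBD and UAS-bla reporter, 3,000 cells/well in 2% charcoal-stripped FBS medium; 11-point concentrations in triplicate, 18 h at 37C. Viability from ATP by CellTiter-Glo luminescence, 30 min RT, same plates.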

[18] = target: THRB (gene 7068) (UniProt P10828); assay: TOX21_TRB_COA_Antagonist_Followup_ratio: Tox21 Thyroid Hormone Receptor beta Antagonism through Coactivator Recruitment Follow-Up Assay, Ratio (AID 2283967)
Procedure, shortened: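 Cell-free TR-FRET: GST-TRb LBD (5.0 nM) with fluorescein-SRC-2 peptide (200 nM) and Tb anti-GST antibody (2 nM), 0.10% BSA. 520:495 nm emission ratio normalized to DMSO (0%) and T3 (100%).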

[19] = target: Retinoic acid receptor RXR-alpha (Homo sapiens) (UniProt P19793); assay: TOX21_TR_RXR_BLA_Antagonist_Followup_ratio: Tox21 Thyroid Hormone Receptor beta Retinoid X Receptor alpha (RXRa) Antagonism Beta-lactamase (BLA) Follow-Up Assay, Ratio (AID 2283972)
Sequence of Retinoic acid receptor RXR-alpha (Homo sapiens) (P19793 whole entry, looked up): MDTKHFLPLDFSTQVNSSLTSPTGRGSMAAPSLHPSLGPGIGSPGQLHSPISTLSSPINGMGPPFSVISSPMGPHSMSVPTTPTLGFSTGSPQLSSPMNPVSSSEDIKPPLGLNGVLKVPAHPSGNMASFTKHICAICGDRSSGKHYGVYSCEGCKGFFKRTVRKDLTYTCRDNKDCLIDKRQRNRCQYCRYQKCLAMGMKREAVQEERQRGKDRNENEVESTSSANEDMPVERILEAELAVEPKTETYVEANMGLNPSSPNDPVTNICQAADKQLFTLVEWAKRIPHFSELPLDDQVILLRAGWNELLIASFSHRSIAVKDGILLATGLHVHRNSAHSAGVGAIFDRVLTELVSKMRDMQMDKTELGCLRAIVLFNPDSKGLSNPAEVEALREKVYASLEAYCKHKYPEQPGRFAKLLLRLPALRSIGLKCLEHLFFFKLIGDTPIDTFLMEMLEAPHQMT
Procedure, shortened: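 RXRa-UAS-bla HEK293T cells, 2,500/well in phenol red-free DMEM with 2% charcoal-stripped FBS, 5 h attachment, then compounds (11 concentrations, triplicate) for 16 h at 37C; FRET-B/GCCF4-AM substrate 2 h RT; 460:530 nm ratio, loss of signal vs DMSO.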

[20] = TOX21_TR_RXR_BLA_Antagonist_Followup_viability: Viability Assessment in the Tox21 Thyroid Hormone Receptor beta Retinoid X Receptor alpha (RXRa) Antagonism Beta-lactamase (BLA) Follow-Up Assay (AID 2283979)
Procedure, shortened: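 RXRa-bla HEK293T cells (2,500/well, phenol red-free DMEM, 2% charcoal-stripped FBS) were attached 5 h, then exposed to compounds at 11 concentrations in triplicate for 16 h at 37C. Viability measured by CellTiter-Glo ATP luminescence, bidirectional fitting versus DMSO.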

Measured: AC50

O=C(O)C(F)(F)C(F)(F)C(F)(F)C(F)(F)C(F)(F)C(F)(F)C(F)(F)F
inactive: [1] | [2] | [3] | [4] | [5] | [6] | [7]

COP(=S)(OC)Oc1ccc([N+](=O)[O-])cc1
inactive: [9] | [10] | [12] | [13]
active: [8] 38.4 µM | [11] 33.5 µM

CC1(c2ccc(Oc3ccccc3)cc2)OC(=O)N(Nc2ccccc2)C1=O (stereo not given)
inactive: [15] | [16] | [18]
active: [14] 25.7 µM | [17] 22 µM | [19] 28.9 µM | [20] 38.5 µM

ClC1C(Cl)C(Cl)C(Cl)C(Cl)C1Cl (stereo not given)
inactive: [8] | [9] | [10] | [11] | [13]

O=S(=O)(O)C(F)(F)C(F)(F)C(F)(F)C(F)(F)C(F)(F)C(F)(F)C(F)(F)C(F)(F)F
inactive: [1] | [2] | [3] | [4] | [5] | [6] | [7]

CCCN(CCOc1c(Cl)cc(Cl)cc1Cl)C(=O)n1ccnc1
active: [8] 32.3 µM | [11] 57.9 µM | [6] 9.92 µM
not listed: [14] | [15] | [16] | [17] | [18] | [19] | [20]
inactive: all other assays above
